# In the supplement of paper PMC11732987, “Enantioselective OTUD7B fragment discovery through chemoproteomics screening and high-throughput optimisation” (Communications Chemistry, 2025):
# A number with no mark means an inactive call.
# Molecular target: USP14 (UniProt P54578)
# Test: log2 ratio of Biotin-Ahx-Ub-VS probe labelling (fragment/DMSO); higher = less target engagement (more negative = stronger competition), active = hit call of the paper (q ≤ 0.05, log2 ratio ≤ -1)
# Details: compound concentration: 200 uM; treatment time: 3 h
# Procedure: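 Competitive ABPP in HEK293T cell lysate. Lysates were treated with each chloroacetamide fragment at 200 µM for 3 h, then with Biotin-Ahx-Ub-VS (0.5 µM, 1 h), NeutrAvidin-enriched and analysed by diaPASEF LC-MS/MS. Protein LFQ was median-normalised; average log2 ratio is fragment/DMSO from an unpaired t-test (n=3 treated, n=44 DMSO). Hits: q ≤ 0.05, log2 ratio ≤ -1, unique peptides ≥ 2.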
# Chain of USP14 (P54578 whole entry, the tested form may be a part): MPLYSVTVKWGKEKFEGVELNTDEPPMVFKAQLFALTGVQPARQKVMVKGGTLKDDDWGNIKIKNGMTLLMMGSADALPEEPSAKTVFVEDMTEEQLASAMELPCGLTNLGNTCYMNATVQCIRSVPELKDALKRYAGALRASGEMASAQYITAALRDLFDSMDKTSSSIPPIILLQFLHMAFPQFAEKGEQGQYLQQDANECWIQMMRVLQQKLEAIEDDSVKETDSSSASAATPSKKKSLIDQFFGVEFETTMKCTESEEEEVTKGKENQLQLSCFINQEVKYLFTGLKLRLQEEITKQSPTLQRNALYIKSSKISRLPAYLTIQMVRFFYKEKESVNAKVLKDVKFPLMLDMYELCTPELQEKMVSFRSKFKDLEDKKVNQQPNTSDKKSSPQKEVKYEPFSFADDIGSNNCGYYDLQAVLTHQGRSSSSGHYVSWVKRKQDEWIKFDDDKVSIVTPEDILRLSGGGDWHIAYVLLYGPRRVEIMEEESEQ
row,Compound,log2 ratio of Biotin-Ahx-Ub-VS probe labelling
1,CC1Cc2ccccc2N1C(=O)CCl (stereo not given),-0.771
2,CC(c1ccccc1)N(C)C(=O)CCl (stereo not given),-0.237
3,O=C(CCl)NCc1ccc(N2CCOCC2)c(F)c1,0.1
4,Cc1cc(Cl)ccc1NC(=O)CCl,-0.0914
5,CN(C)C(=O)c1ccc(CNC(=O)CCl)cc1,0.0549
6,Cc1cc(NC(=O)CCl)n(-c2ccccc2)n1,0.0764
7,O=C(CCl)N(C1=CCCCC1)C1CC1,-0.423
8,CN(CCC(O)c1ccc(Br)cc1)C(=O)CCl (stereo not given),-0.442
9,Cl.O=C(CCl)N1CCC(n2nc3ccccc3n2)CC1,-0.545
10,C[C@@H](NC(=O)CCl)c1cccc(C#N)c1,-0.243
11,Cc1nc(CN2CCCN(C(=O)CCl)CC2)no1.Cl,0.0942
12,Cc1conc1C1CN(C(=O)CCl)C1,-1.12 (active)
13,O=C(CCl)NC(Cn1ccccc1=O)c1ccccc1 (stereo not given),-0.174
14,Cc1ccc(CN(C)C(=O)CCl)o1,-0.0502
15,O=C(CCl)Nc1cccc(NC(=O)c2ccccc2)c1,0.235
16,O=C(CCl)Nc1cc(Cl)ccc1C(=O)O,0.0912
17,CCc1c[nH]c(CNC(=O)CCl)n1.Cl,-0.5
18,CCN1C(=O)C2CN(C(=O)CCl)CCN2C1=O (stereo not given),-0.176
19,O=C(CCl)N1CCc2[nH]c3ccccc3c2C1,-1.05 (active)
20,Cc1ccc(N(C(=O)CCl)C2C=CS(=O)(=O)C2)cc1 (stereo not given),-0.0859

row,Compound,log2 ratio of Biotin-Ahx-Ub-VS probe labelling
1,O=C(CCl)NCC1(c2ccccc2)CC1,0.0125
2,O=C(CCl)N[C@H]1CCS(=O)(=O)c2ccccc21,-0.0969
3,O=C(CCl)N1CCOCCC1c1ccccc1 (stereo not given),-0.111
4,O=C(CCl)N(Cc1ccsc1)C1CC1,-0.456
5,Cc1ccc(C)c(Oc2ccc(CNC(=O)CCl)cn2)c1.Cl,-0.371
6,Cl.O=C(CCl)NCCc1ncc(F)cc1F,-0.31
7,Cc1ccc(N2CCC(NC(=O)CCl)C2=O)cc1 (stereo not given),-0.0106
8,O=C(CCl)N1CCc2sccc2C1,-0.619
9,Cc1cnc2[nH]cc(CCNC(=O)CCl)c2c1,-0.111
10,O=C(CCl)N1CCN(c2nc3ccccc3o2)CC1,-0.836
11,Cc1ccc(CNC(=O)CCl)nc1C.Cl,-0.372
12,O=C(CCl)Nc1cc(Cl)ccc1-n1cncn1,-1.09 (active)
13,Cc1ccccc1OCC(=O)N1CCN(C(=O)CCl)CC1,-0.131
14,O=C(CCl)N1CCOC(c2cccc(F)c2)C1 (stereo not given),-0.3
15,Cc1ccn2cc(CNC(=O)CCl)nc2c1.Cl,0.000672
16,Cc1n[nH]c2c1CN(C(=O)CCl)CC2,-0.903
17,O=C(CCl)N1CCOC2(CCC2)CC1,-0.247
18,CC1CN(c2ccc(NC(=O)CCl)cc2)CC(C)O1 (stereo not given),-0.0454
19,Cc1n[nH]c(=O)c2c(NC(=O)CCl)oc(C)c12,0.0281
20,N#Cc1cnn(-c2ccccc2)c1NC(=O)CCl,-0.345
